Assay results published in PubChem BioAssay AID1794835 (Parasite Biology Lab, Institute for Biomedicine and …, 2023).
About 45 (2%) of roughly 2,500 compounds were called active. Rule as the data show it: active = inhibition mostly above about 45% (no sharp cut-off); inactive = mostly below about 37%. For the sample, actives were picked, then their nearest neighbours and some compounds at random.

Test: anti-Giardia activity of synthetic compounds – Compounds Australia Scaffold Library subset, 24/48 h, primary screen (AID 1794835);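 as to inhibition: 0% = parasite counts in DMSO vehicle wells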
Settings: Giardia lamblia BRIS/91/HEPU/1279 trophozoite counts, imaging, at 10 µM
[1] = measured here: growth inhibition at 24 h, stronger effect = higher value

Cc1ccccc1C(=O)Nc1cnc(N2CCNCC2)c(C(=O)N(C)Cc2ccccc2)c1
inhibition (stronger effect = higher value): 15.2% (inactive) | inhibition [1]: 10.2%

CCC(=O)N1CCC(Oc2ccc(C(=O)N3CCOCC3)cn2)CC1
inhibition: inactive

Cc1nnc2n1CCN(C(=O)c1cc(Br)c[nH]1)C2
inhibition: inactive

COc1cc(N2CCn3c(nc4cc(Cl)ccc43)C2)ccc1NC(=O)COc1ccccc1
inhibition: inactive

COc1c(C)cnc(Cn2cnc([N+](=O)[O-])c2)c1C
inhibition (stronger effect = higher value): 83% (active) | inhibition [1]: 25.8%

Cc1noc(-c2c(C)sc(C)c2S(=O)(=O)NCc2ccccc2)c1C
inhibition (stronger effect = higher value): 30.5% (inactive)

Cc1ccc(C(=O)N2CCC(Oc3ncccc3C(=O)N3CCCCC3)C2)c(C)c1 (configuration not stated)
outcome: inactive | inhibition [1]: 0.6%

COc1ccc2oc(-c3noc(C(=O)NCCN4CCCCCC4)n3)c(C)c2c1
inhibition (stronger effect = higher value): 56.6% (active) | inhibition [1]: 11.6%

Cc1ccc2oc(-c3noc(C(=O)NCC4CCCO4)n3)c(C)c2c1 (configuration not stated)
outcome: inactive | inhibition [1]: 2%

COc1ccc2oc(-c3noc(C(NC(=O)c4ccco4)C(C)C)n3)c(C)c2c1 (configuration not stated)
inhibition (stronger effect = higher value): 9.9% (inactive) | inhibition [1]: 18.3%

Cc1cccc(-c2nc(Cn3nnc(C(=O)Nc4ccc5c(c4)OCCO5)c3N)c(C)o2)c1
inhibition: inactive

CCOc1ccc(CCNC(=O)c2c(C)oc3c2C2=NCCN2C=N3)cc1OCC
inhibition (stronger effect = higher value): 17.8% (inactive)

CCOc1ccc(CCNC(=O)c2ccc3c(c2)nc2n3CCOC2)cc1OCC
inhibition (stronger effect = higher value): 79.8% (active) | inhibition [1]: 27.2%

CSc1ccc(CCNC(=O)c2ccc3c(c2)nc2n3CCOC2)cc1
inhibition (stronger effect = higher value): 12.8% (inactive)

Cc1ccc(-c2nc3ccccc3n2Cc2cccc(F)c2)o1
inhibition (stronger effect = higher value): 16.3% (inactive) | inhibition [1]: 22.1%

COc1ccc(C2(C(=O)N3CCC(Cc4nc(-c5ccc(F)cc5)no4)CC3)CC2)cc1
outcome: inactive | inhibition [1]: 11.4%

C=CCn1c(SCC(=O)N2CCCCC2)nc2scc(-c3ccco3)c2c1=O
inhibition (stronger effect = higher value): 5.6% (inactive) | inhibition [1]: 6.8%

CCCCn1nnnc1CN1CCCC1Cn1cncn1 (configuration not stated)
outcome: inactive | inhibition [1]: 2%

O=C(Nc1ccn(Cc2cccnc2)n1)c1ccc2n[nH]nc2c1
inhibition: inactive

O=C(Cn1nccc1-c1ccncc1)Nc1ccc(Cl)cc1
inhibition: inactive

O=C(Cc1csc2nc(-c3ccccc3)cn12)Nc1ccc(Cl)cc1
inhibition (stronger effect = higher value): 67.7% (active) | inhibition [1]: 47.6%

O=C(Cc1csc2nc(-c3ccccc3)cn12)NCCc1cccs1
outcome: inactive | inhibition [1]: 0.1%

Cc1oc(-c2cccs2)nc1Cn1cccn1
inhibition: inactive

O=C(Cc1noc(-c2ccoc2)n1)NC1CCCCC1
inhibition (stronger effect = higher value): 3.1% (inactive) | inhibition [1]: 4.9%

Cc1ccc(C)c(-c2cc3c4nn(CC(=O)N(C)c5ccc(F)cc5)c(=O)n4ccn3n2)c1
inhibition (stronger effect = higher value): 96.3% (active) | inhibition [1]: 79.6%

O=C(Cn1nc2c3cc(-c4ccccc4)nn3ccn2c1=O)N1CCCc2ccccc21
inhibition: inactive

Cc1ccc(CNC(=O)c2ccc3nn(CC(=O)N(C)c4ccccc4)c(=O)n3c2)cc1
inhibition: inactive

O=S(=O)(Cc1ccc(C(F)(F)F)cc1)Cc1noc(C2CC2)n1
outcome: inactive | inhibition [1]: 12.6%

CCc1nccn1CC1CCCN1 (configuration not stated)
outcome: inactive | inhibition [1]: 0.2%

Cc1ccc(N2C(=O)N[C@@H]3C[C@]2(C)Oc2c(O)cc(C(C)(C)C)cc23)cc1C
inhibition: inactive

Cc1c(-c2nc(-c3ccccc3)no2)nnn1-c1cccc(Cl)c1
inhibition: inactive

Cc1ccc(C)c(NC(=O)Cc2nc(Cn3cnc([N+](=O)[O-])c3)cs2)c1
inhibition (stronger effect = higher value): 59.9% (active) | inhibition [1]: 8.45%

CN(C)C(=O)Cc1nc(CN2CCc3c(ncn3C)C2)cs1
outcome: inactive | inhibition [1]: 1.4%

Cc1ccc(NC(=O)Cc2nc(-c3ccc4c(c3)CC(=O)N4C)cs2)cc1
inhibition (stronger effect = higher value): 10% (inactive) | inhibition [1]: 9.8%

Cc1nc(C2(NC(=O)CCc3ncc(-c4ccccc4F)o3)CCCCC2)no1
inhibition: inactive

Cc1ccc(NC(=O)c2nnc(C3CCCN3C(=O)NC3CCCC3)s2)cc1 (configuration not stated)
inhibition (stronger effect = higher value): 4.4% (inactive) | inhibition [1]: 1%

CCN(Cc1cccs1)C(=O)CN1CCC(n2c(=O)[nH]c3ccccc32)CC1
inhibition: inactive

CN1CCN(CCNC(=O)CN2C(=O)C3CCCCN3c3ccc(C(=O)N4CCCC4)cc32)CC1 (configuration not stated)
inhibition (stronger effect = higher value): 13% (inactive) | inhibition [1]: 11.7%

Cc1ccc(NC(=O)CN2C(=O)C3CCCCN3c3ccc(C(=O)N4CCCC4)cc32)cc1 (configuration not stated)
inhibition (stronger effect = higher value): 62.4% (active) | inhibition [1]: 35.5%

O=C(CN1C(=O)COc2ccc(C(=O)N3CCCCC3)cc21)NCc1ccccc1
inhibition: inactive

O=C(NCCCN1CCN(c2ccccc2)CC1)c1noc2c1CCCCC2
inhibition (stronger effect = higher value): 9.7% (inactive)

Cc1cccc(CC(=O)N2CCN(c3nc4cccnc4n(Cc4ccccc4)c3=O)CC2)c1
inhibition (stronger effect = higher value): 38.8% (inactive) | inhibition [1]: 12.1%

CCN1CCCc2cc(C(=O)N3CCOCC3)sc21
inhibition: inactive

Cc1nccc2[nH]c(=O)c(C(=O)NCCCN(C)C3CCCCC3)cc12
outcome: inactive | inhibition [1]: 0.2%

CCC1Cn2c(C(=O)NCCN(C)C3CCCCC3)cc3cccc(c32)O1 (configuration not stated)
inhibition (stronger effect = higher value): 53.7% (active) | inhibition [1]: 13.8%

Cc1cc(C)c2c(=O)n(CC(=O)Nc3ccc(Br)cc3)c(=O)n(C)c2n1
outcome: inactive | inhibition [1]: 4.9%

CCC1CCCCN1C(=O)Cn1c(C(=O)OC)cc2occc21 (configuration not stated)
inhibition (stronger effect = higher value): 8.8% (inactive)

CCc1nnc2c3ccccc3nc(N3CCN(c4cccc(Cl)c4)CC3)n12
inhibition (stronger effect = higher value): 73.1% (active) | inhibition [1]: 33.5%

CC(C)C(=O)N1CCN(c2nc3ccccc3c3nnc(-c4cccs4)n23)CC1
inhibition: inactive

Cc1cc2n(n1)CCCN2CC(=O)N1CCN(c2cccc(Cl)c2)CC1
inhibition (stronger effect = higher value): 5.3% (inactive)

O=C1CC(C(=O)N2CCN(c3ccccc3F)CC2)CN1Cc1ccccc1 (configuration not stated)
inhibition: inactive

COc1cccc(CCC(=O)N2CCCC(c3nnc4n3CCCCC4)C2)c1 (configuration not stated)
inhibition (stronger effect = higher value): 2.6% (inactive) | inhibition [1]: 2.1%

O=c1c2cnc(N3CCCCC3)nc2ccn1CCc1ccccc1
inhibition: inactive

O=C(c1ccco1)N1CCC(NS(=O)(=O)c2ccc(Cl)cc2)CC1
outcome: inactive | inhibition [1]: 0.2%

O=C(Nc1ccccc1)c1cc(-c2cccs2)n(C2CCS(=O)(=O)C2)n1 (configuration not stated)
inhibition (stronger effect = higher value): 1.7% (inactive) | inhibition [1]: 9.1%

Cc1cccc(-c2noc(Cn3cccn3)n2)c1
outcome: inactive | inhibition [1]: 3.8%

Cc1ccc(S(=O)(=O)NC2CCN(C(=O)Cc3ccc(Br)cc3)CC2)cc1
inhibition (stronger effect = higher value): 3.1% (inactive) | inhibition [1]: 2%

Cc1ccnc(N2CCCC(C(=O)NC3CCCC3)C2)n1 (configuration not stated)
inhibition (stronger effect = higher value): 10.9% (inactive) | inhibition [1]: 2.5%

O=C(C1CCN(S(=O)(=O)c2ccccc2)CC1)N1CC=C(c2ccccc2)CC1
outcome: inactive | inhibition [1]: 1%

Cc1ccnc(N2CCCC(C(=O)N3CC=C(c4ccccc4)CC3)C2)n1 (configuration not stated)
inhibition (stronger effect = higher value): 46.1% (active) | inhibition [1]: 18%

O=c1c2ccsc2ncn1Cc1nc(Cc2ccccc2)no1
inhibition: inactive

Cc1ncc([N+](=O)[O-])n1Cc1csc(Cc2ccccc2)n1
inhibition (stronger effect = higher value): 67% (active) | inhibition [1]: 30.1%

CC(NC(=O)Cc1csc(Cc2ccccn2)n1)c1ccc(F)cc1 (configuration not stated)
outcome: inactive | inhibition [1]: 5.1%

O=C(Cc1ccccc1)NCc1nc(-c2ccc3c(c2)nnn3C2CCCC2)no1
inhibition: inactive

O=C(NCc1cccc(C(F)(F)F)c1)C1CCCN(c2nccnc2Oc2ccccc2)C1 (configuration not stated)
inhibition (stronger effect = higher value): 15.6% (inactive)

COc1ccc(CNC(=O)N2CCC(c3ccn4ncc(C(=O)N5CCOCC5)c4c3)CC2)cc1
inhibition (stronger effect = higher value): 0.7% (inactive) | inhibition [1]: 3.8%

CCCCN(CCCC)S(=O)(=O)c1ccc2c(c1)CCCC(=O)N2
inhibition (stronger effect = higher value): 27.2% (inactive) | inhibition [1]: 13.8%

COCCCN(Cc1ccco1)C(=O)Cn1cnc2onc(-c3ccc(Cl)cc3)c2c1=O
inhibition: inactive

CCCn1nc(C(=O)N2CCCN(C(C)=O)CC2)ccc1=O
inhibition: inactive

NCc1c2n(c(=O)n(CC(=O)Nc3ccc4c(c3)OCCO4)c1=O)CCCCC2
inhibition: inactive

Cc1sc(-c2ccc(=O)[nH]n2)cc1S(=O)(=O)NCc1cccnc1
inhibition: inactive

Cc1sc(C(=O)N2CCCC2)c2ncnc(NCc3ccc(F)c(Cl)c3)c12
inhibition (stronger effect = higher value): 23.9% (inactive) | inhibition [1]: 14.4%

Cc1cccc(CNS(=O)(=O)c2cc(-c3csc(C)n3)sc2C)c1
inhibition (stronger effect = higher value): 63.6% (active) | inhibition [1]: 21.2%

CCc1nc(-c2cc(S(=O)(=O)NCc3ccc(F)c(Cl)c3)c(C)s2)cs1
inhibition (stronger effect = higher value): 43.9% (active) | inhibition [1]: 15.2%

CCc1nc(-c2cc(S(=O)(=O)NCc3ccccc3)c(C)s2)no1
inhibition: inactive

CCNS(=O)(=O)c1cc(-c2ccc(=O)n(CC)n2)sc1C
inhibition: inactive

CN1CCN(CC2CCN(C(=O)Cc3cccc4ccccc34)CC2)CC1
inhibition (stronger effect = higher value): 17.7% (inactive)

COc1cccc(Nc2c3c(nc4ccccc24)CCC3)c1
inhibition (stronger effect = higher value): 62.3% (active) | inhibition [1]: 22%

COc1cccc(Nc2nc(N3CCN(c4ccccc4)CC3)nc3c2cnn3C)c1
inhibition (stronger effect = higher value): 5.8% (inactive) | inhibition [1]: 6.1%

COc1cccc(-c2noc(Nc3cccc(C)c3)n2)c1
outcome: inactive | inhibition [1]: 3.1%

Fc1cccc(Nc2c3c(nc4ccccc24)CCC3)c1
inhibition (stronger effect = higher value): 55.5% (active) | inhibition [1]: 2.3%

CCc1cccc(NC(=O)C2CCCN(S(=O)(=O)c3c(C)noc3C)C2)c1 (configuration not stated)
outcome: inactive | inhibition [1]: 13.3%

O=C1CSCN1CC(=O)N1CCCCC1c1cc2ccccc2[nH]1 (configuration not stated)
inhibition: inactive

COc1ccc(C2=Nc3ccccc3N(CC(=O)Nc3cccc(F)c3)C(=O)C2)cc1
inhibition (stronger effect = higher value): 40.3% (active) | inhibition [1]: 12.6%

COc1ccc(-n2ccn(CC(=O)Nc3cccc(F)c3)c2=O)cc1
inhibition: inactive

COc1ccc(C2=Nc3ccccc3N(Cc3cccc(F)c3)C(=O)C2)cc1
inhibition (stronger effect = higher value): 30.2% (inactive) | inhibition [1]: 8.7%

CNC(=O)N1C[C@@H](CN(C)C)[C@@H](C2CCN(CCC(C)C)CC2)C1
outcome: inactive | inhibition [1]: 13.1%

COc1ccc(CNS(=O)(=O)c2ccc3onc(C(=O)N4CCCCC4)c3c2)cc1OC
outcome: inactive | inhibition [1]: 3.7%

O=C(Nc1nc(-c2ccco2)c(-c2ccco2)s1)c1ccccc1
inhibition (stronger effect = higher value): 71.2% (active) | inhibition [1]: 27.2%

Cc1ccc(NC(=O)c2ncoc2-c2ccco2)cc1Cl
inhibition: inactive

CCN1CCc2nc(NC(=O)c3ccccc3)sc2C1
inhibition: inactive

CC(=O)c1c(C)[nH]c(C(=O)Nc2nc(-c3ccco3)c(-c3ccco3)s2)c1C
inhibition (stronger effect = higher value): 52.8% (active) | inhibition [1]: 25%

O=C(NCc1ccccc1)c1cc(-c2ccco2)on1
inhibition: inactive
